# Assay results as given in the supplement of paper PMC3334620.
# Whole data set: some 33,000 sequences, median “E-score (-0.5 to 0.5)” near -0.013, cut for the highest 2% near 0.3. The entries come from a sample that favours the highest values as a whole.
# Target: T1, Msn1 (UniProt P22148)
# T1 sequence: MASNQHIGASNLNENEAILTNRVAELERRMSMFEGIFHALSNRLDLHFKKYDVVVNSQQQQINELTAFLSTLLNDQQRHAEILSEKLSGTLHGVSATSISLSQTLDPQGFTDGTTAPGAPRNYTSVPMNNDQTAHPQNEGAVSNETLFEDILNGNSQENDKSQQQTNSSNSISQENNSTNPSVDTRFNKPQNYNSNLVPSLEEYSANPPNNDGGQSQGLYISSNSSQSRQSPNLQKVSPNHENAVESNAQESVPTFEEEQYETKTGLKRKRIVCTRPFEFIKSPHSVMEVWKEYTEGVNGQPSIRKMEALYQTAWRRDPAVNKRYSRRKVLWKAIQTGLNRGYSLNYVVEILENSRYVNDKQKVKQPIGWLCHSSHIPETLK
# Assay: PBM E-score (8-mer binding enrichment) (E-score (-0.5 to 0.5)); higher = stronger / more preferred TF binding
# Settings: protein concentration: 200 nM; construct: GST-full length
# Outline: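 Bound GST-tagged yeast transcription factors, applied at about 100-200 nM to double-stranded universal all-10-mer Agilent arrays, were detected with fluorescent anti-GST. Scans were normalised with masliner. A modified Wilcoxon-Mann-Whitney statistic, the E-score, was assigned to each ungapped eight-base word pooled with its reverse complement by the Universal PBM Analysis Suite.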
row,Sequence,PBM E-score
1,GCATGGGC,-0.183
2,ATCACTAC,-0.126
3,CAGCGTTA,-0.131
4,CTCGCGAC,0.0116
5,ATAAAGTA,0.243
6,GCGATGAC,0.0728
7,ATCGGACC,0.0183
8,CGCAAACA,0.143
9,CACTGGGA,0.131
10,AGCCTTCC,-0.323
11,AGGACTTC,0.243
12,AACATTCC,-0.0175
13,AGTGGACG,0.212
14,AGCTACGA,-0.11
15,TTGAGCAA,-0.0524
16,AACATAGC,0.13
17,CACCCAAC,-0.201
18,GGCGGACA,0.273
19,CCGAACCC,-0.146
20,GAGATCAC,-0.035
21,ATTACGCG,-0.059
22,GGAATAAA,0.119
23,CTTTAATA,0.193
24,GACACGGA,0.369
25,TCATATGA,0.297
26,GAGTAGGA,-0.151

row,Sequence,PBM E-score
1,ATTATGTC,0.367
2,GCGTCTAC,-0.0433
3,CTTTGTCA,0.311
4,ACGTCCGC,0.14
5,CAAAGGGC,-0.0864
6,ACTTACTG,-0.113
7,ACATTGGC,-0.0178
8,CCAGCAAA,0.06
9,CTCGGACA,0.44
10,CTACACGC,-0.145
11,GAGTTCCC,0.0462
12,ATCTGTCG,0.0829
13,ATTGAACA,0.124
14,CGTTGTCA,-0.023
15,ATTTACTA,0.206
16,ACATATGA,0.311
17,CACAATAC,-0.0413
18,CCAGACAG,-0.094
19,GTCGATGA,-0.0803
20,AATTGTAG,0.167
21,CTATGTGC,-0.0695
22,CAGACAAG,0.28
23,ACAGCTCG,-0.137
24,CAGGGACA,0.47
25,AGTAAGCG,-0.082
26,CGAGCTAG,-0.0663

row,Sequence,PBM E-score
1,TAGGACTA,0.257
2,CACTTTCC,-0.221
3,CGACATAG,0.15
4,CCTAGCTC,-0.148
5,CCGGGATC,0.0583
6,AAATATAA,0.272
7,CATGTCTC,0.343
8,CTTTTGTC,0.455
9,AGAGATTG,-0.0815
10,AATGGTTG,-0.0125
11,GCGGGCAC,-0.0424
12,TAGAGACA,0.377
13,CGGATGTC,0.348
14,CGACAATA,0.334
15,TCCTCTAA,-0.0667
16,GCAAGAAA,0.0128
17,CGGCAGCC,-0.118
18,GCCTATAA,0.0368
19,CGCCAACG,-0.126
20,GATACAAA,0.313
21,GGAGGGCC,-0.273
22,CATCTCGA,0.149
23,AAGTACAT,0.356
24,GACCATTA,0.0825
25,AGGACTAA,0.309
26,ACGAGCGT,-0.173

row,Sequence,PBM E-score
1,AGAAATGG,-0.076
2,GCCATTGA,0.00063
3,AGGCAACA,-0.161
4,ATGAGTGA,0.12
5,ACATGTAT,0.312
6,TACATTAA,0.277
7,CTGTGTCA,0.02
8,ATCCGAGA,0.187
9,AATATTAT,0.208
10,ATGACAAT,0.365
11,CGGGACTC,0.0112
12,ATTGGTAA,0.00511
13,ACATTTGA,0.311
14,GTTGATTA,0.135
15,AGTCTGTC,0.0754
16,GACATTAC,0.442
17,GAGTACAA,0.262
18,CTAGGACA,0.489
19,AGAACAAT,0.0106
20,ACAAAAAC,0.319
21,AGACAAAC,0.446
22,CTCTTGCC,-0.0644
23,GGTACAAC,0.188
24,ATCCCGAT,0.125
25,GCAGGGAC,0.163
26,CAGAATAC,0.0673

row,Sequence,PBM E-score
1,ACGGACCC,-0.221
2,AAGGACGA,0.0414
3,AGTACAAA,0.44
4,TGTCCTAA,0.487
5,CTCTGTCA,-0.0435
6,ACGACAAT,0.24
7,GCTACCGA,-0.00569
8,AATTGTTC,0.245
9,AGCAGACA,0.0142
10,AGACAACA,0.248
11,AACATGAT,0.173
12,AGACCCTG,-0.165
13,ATATCTGA,0.112
14,GGAACCCC,-0.334
15,AGGATACG,-0.105
16,ATCTGTTA,0.183
17,CACCAGAC,0.00954
18,TCGACAAA,0.378
19,AAGATGTC,0.252
20,AGTACATC,0.131
21,CCATTTCA,-0.106
22,AACATTGC,-0.162
23,CGGACAAC,0.369
24,GACATTTA,0.474
25,CAATGTGC,-0.121
26,ACTGGTTC,-0.0366

row,Sequence,PBM E-score
1,CCTATGTA,-0.0586
2,GGCACTAC,-0.284
3,AGGACATG,0.484
4,CAATGTAG,-0.109
5,GCAGAGCC,-0.149
6,AATGTCCG,0.481
7,CAATGTCA,0.262
8,TAAGAAAA,0.00824
9,CGTGTCGC,0.202
10,ATGACATA,0.417
11,ATGTACGA,0.215
12,AGGCAAAA,0.163
13,AAGTTGTC,0.298
14,AAAATGCT,0.0679
15,GTGTCACA,0.261
16,GCGGTCCC,-0.188
17,AGCGTGTC,0.0384
18,AAATCTCC,-0.234
19,TATTGTCA,0.282
20,CGGGTTGA,-0.255
21,GCTTGAAC,0.187
22,AGGACAAC,0.436
23,CTTGGGTC,-0.123
24,CCAAATTC,0.0869
25,CCGAAAAC,0.0665
26,ATATTTTG,0.176

row,Sequence,PBM E-score
1,GCACCCGC,-0.163
2,AAATATGA,0.154
3,CTATGGAC,0.257
4,CAGGTCTC,-0.00322
5,ACGACATA,0.319
6,GCAGAGGC,-0.241
7,ACAAAAAT,0.372
8,AAAACAAT,0.127
9,CCACCAAC,-0.0306
10,GGACAACA,0.337
11,AAATATGT,0.37
12,AAGTCGGA,0.158
13,CCACAATA,-0.105
14,CGGACTTA,0.215
15,CGCGGTGC,-0.123
16,CGCTACCG,0.00385
17,ATTACTGG,-0.119
18,CCTCTCGA,-0.12
19,TAGGGAAA,-0.0483
20,CTGAGAAG,-0.24
21,TGGCGAAA,-0.095
